Screen size: about 190,000 compounds; about 810 (0.43%) were called active. The sample holds actives, similar compounds and a random draw of the others, so the mix is not that of the screen. Values without a mark were called inactive. Rule as the data show it: active = inhibition above about 50%; inactive = the rest.

Sequence of Mannose-6-phosphate isomerase (Homo sapiens) (P34949 whole entry, looked up): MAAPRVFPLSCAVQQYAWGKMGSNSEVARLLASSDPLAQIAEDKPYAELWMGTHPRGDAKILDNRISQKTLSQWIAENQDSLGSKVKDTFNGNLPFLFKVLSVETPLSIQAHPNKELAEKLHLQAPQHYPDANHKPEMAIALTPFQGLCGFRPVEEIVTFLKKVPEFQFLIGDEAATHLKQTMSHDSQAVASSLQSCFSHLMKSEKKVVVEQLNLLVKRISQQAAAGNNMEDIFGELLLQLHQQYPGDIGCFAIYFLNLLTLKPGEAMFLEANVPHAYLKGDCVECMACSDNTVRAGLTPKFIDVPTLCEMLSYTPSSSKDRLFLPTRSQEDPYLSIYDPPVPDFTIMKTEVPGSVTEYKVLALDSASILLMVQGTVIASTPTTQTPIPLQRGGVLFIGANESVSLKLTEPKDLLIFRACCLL

The assay concerns the target Mannose-6-phosphate isomerase (Homo sapiens) (UniProt P34949). Description: MPI enzyme activity inhibition – biochemical, fluorescence intensity, coupled assay, primary screen (AID 1209).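 Also: plate controls were DMSO vehicle for no effect and wells lacking substrate for full effect.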 Conditions: purified PMI enzyme, at 20 µM, active compounds read high.
For `CCOC(=O)c1c(C)n(Cc2ccccc2)c2ccc(OCC(O)CN3C(=O)CNC3=O)cc12` (stereo unspecified), the inhibition was 60.1% (active). Under `CN(C)C(=O)OCc1n(C)cc[n+]1C` stands -9.3%. For the molecule `Cc1cc(/C=C2/C(=O)NC(=O)N(C)C2=O)c(C)n1-c1ccccc1`, the inhibition is 2.6%. Regarding `O=C1C=Cc2ccccc2C1=O`, the inhibition is 79.1% (active). On to `CCN(CC)CCCN=Cc1c(O)n(CCc2ccc(OC)c(OC)c2)c(=O)[nH]c1=O`, for which the inhibition is -10.4%. For the molecule `O=C(NC1(C(F)(F)F)Oc2ccc(Cl)cc2O1)N1CCC2(CC1)OCCO2` (stereo unspecified), the inhibition is 79.1% (active). The result for `CCOC(=O)c1c(C)n(Cc2ccccc2)c2ccc(OCC(O)Cn3nc(C)cc3C)cc12` (stereo unspecified) reads 16.3%.

Regarding `C=CCN1C(=O)/C(=C/c2cc(C)n(-c3cccnc3)c2C)C(=O)NC1=S`, the inhibition is 50.2% (active). The result for `Cc1cc(C=C2C(=O)N(C)C(=O)N(C)C2=O)c(C)n1-c1ccccc1` reads -25.1%. Under `Cc1ccnc(-n2c(C)cc(C=C3C(=O)N(C)C(=S)N(C)C3=O)c2C)c1` stands 23.1%; under `O=C(CNC(=O)c1cccc(Cl)c1)Nc1ccc(Br)cc1C(=O)c1ccccc1`, 17.1%. In the case of `CSCCC(N=Cc1c(O)n(-c2ccc(F)cc2)c(=O)[nH]c1=O)C(=O)OC(C)(C)C` (stereo unspecified), the inhibition was 12.2%.

With `C=CCOC(=O)C1=C(C)OC(N)=C(C#N)[C@@]12C(=O)N(CC(N)=O)c1ccccc12`, the inhibition is -6.8%. `CNC(C(=O)c1ccccc1)C(OC)c1ccc(C)cc1` (stereo unspecified): the inhibition was -37.6%.

Take `CNC(=O)OCc1n(C)cc[n+]1C`: the inhibition was 20.7%. In the case of `CCN(CC)c1ccc(N=Cc2c(O)n(CCc3ccc(OC)c(OC)c3)c(=O)[nH]c2=O)cc1`, the inhibition was 50% (active). With `Cc1cc(Oc2ccc(C(F)(F)F)cc2[N+](=O)[O-])c2c3c(c(=O)oc2c1)CCC3`, the inhibition was -1.9%. Consider `CC(=O)Nc1ccccc1C(=O)OCc1ccc(F)cc1`, for which the inhibition is 1.8%. The result for `Nc1ccc(Cl)cc1C(=O)c1ccccc1Cl` reads 5.4%. On to `Cc1ccc(N2C(=O)/C(=C/N3CCN(C(=O)c4ccco4)CC3)C(=O)NC2=S)cc1C`, for which the inhibition was 37.6%. With `Cc1cc(N2C(=O)CC(N3CCC(n4c(=O)[nH]c5ccccc54)CC3)C2=O)no1` (stereo unspecified), the inhibition is 6.9%. On to `CCN(CC)c1ccc(N=Cc2c(O)n(CCC3=CCCCC3)c(=O)[nH]c2=O)cc1`, for which the inhibition was 24.6%.

For `CCOC(=O)C(NC(=O)C(Cc1ccc(N(CCCl)CCCl)cc1)NC(C)=O)C(C)C` (stereo unspecified), the inhibition is -44.3%. For `Cc1cc(C=C2C(=O)N(C)C(=S)N(C)C2=O)c(C)n1-c1cccnc1`, the inhibition is 59.6% (active). Take `COc1cc(CN2CC3CC(C2)c2cccc(=O)n2C3)cc(OC)c1OC` (stereo unspecified): the inhibition is -1.2%. `O=C(NC1(C(F)(F)F)Oc2ccccc2O1)N1CCC2(CC1)OCCO2`: the inhibition is 32.9%. On to `COc1cc2c(cc1O)C[C@H]1NCCc3cc4c(c-2c31)OCO4`, for which the inhibition was 6.6%.

As to `O=C1NC(=S)N(c2ccc(Br)cc2)C(=O)/C1=C/N1CCN(C(=O)c2ccco2)CC1`, the inhibition was 25.8%. As to `O=C(NC(=O)N1CCC2(CC1)OCCO2)c1ccc(Cl)cc1`, the inhibition was 10.2%.

`Cc1ccc(NC2=NCCCS2)c(C)c1C`: the inhibition is 12.6%. Turning to `O=C1C(=O)c2ccccc2-c2ccccc21`, the inhibition was 25.8%. `CCOC(=O)c1c(C)n(Cc2ccccc2)c2ccc(OCC(O)Cn3nc(C)nc3C)cc12` (stereo unspecified): the inhibition was 15.7%. `O=C1C(=O)c2cccc3cccc1c23`: the inhibition was 17.2%.

For the molecule `C#CCN1C(=O)C2(C(C#N)=C(N)OC(C)=C2C(=O)OCc2ccccc2)c2ccccc21` (stereo unspecified), the inhibition is 51.6% (active). `CCOC(=O)C1=C(C)OC(N)=C(C#N)C12C(=O)N(C)c1ccccc12` (stereo unspecified): the inhibition is 5.2%.

As to `C=CCN1C(=O)/C(=C/c2cc(C)n(-c3ccccn3)c2C)C(=O)NC1=S`, the inhibition is -25.6%. On to `CS(=O)(=O)N1CCN(C(=N)N[N+](=O)[O-])CC1`, for which the inhibition was -5.1%. Under `CCN(CC)P(c1n(C)cc[n+]1C)N(CC)CC` stands 54.3% (active); under `C/C(=N\N1CCCCC1c1cccnc1)c1c(O)n(C2CCCCC2)c(=S)[nH]c1=O` (stereo unspecified), 5.8%.

Take `Cc1cccc(N2C(=O)/C(=C/N3CCN(C(=O)c4ccco4)CC3)C(=O)NC2=S)c1`: the inhibition was 55.5% (active). `CCn1cc(CN2CCCC(C(=O)c3cccc(OC)c3)C2)c(C)n1` (stereo unspecified): the inhibition is 13%.
